Activity calls are given as the source filed them.
What was measured:
[1] = target: Albumin (Bos taurus) (UniProt P02769); assay: bovine serum albumin binders on microarray, profiling panel, artefact control for SMM control protein annotation, biochemical, small-molecule microarray, Alexa647 label, 635/667 nm fluorescence (AID 1118); details: BSA-A647 binding, fluorescence 635 nm, higher = more signal;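 further: score merges 667 nm emission intensity and signal-to-noise per printed compound spot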
[2] = small-molecule microarray binders of probe aXIP, primary screen, biochemical, NeuroSMM set, 635/667 nm fluorescence (AID 1119); details: higher = more signal, called active from +8 up or from −8 down;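 further: probe is the protein aXip251-270 applied at 1 µg/mL to compound-printed slides; binding of probe to printed compounds measured as 667 nm fluorescence plus signal to noise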
[3] = small-molecule binders of probe aNOTCH3, primary screen, biochemical, small-molecule microarray, 635/667 nm fluorescence (AID 1120); details: higher = more signal;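 further: probe is a biotin-tagged antibody raised against NOTCH3 rather than NOTCH3 protein; score merges spot fluorescence near 667 nm with spot signal to noise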
[4] = small-molecule binders of probe aNOTCH2, primary screen, biochemical, small-molecule microarray, 635/667 nm fluorescence (AID 1121); details: higher = more signal;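 further: score merges feature fluorescence read at 667 nm with its signal to noise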
[5] = target: Carbonic anhydrase 2 (Homo sapiens) (UniProt P00918); assay: CAII small-molecule binders, profiling panel, biochemical, small-molecule microarray, Alexa647-labelled CAII (AID 1122); details: CAII-A647 binding fluorescence, higher = more signal
[6] = COS7 lysate on small-molecule microarray, probe aHis, 635 nm (AID 1123); details: COS7 cell lysate, fluorescence, higher = more signal;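 further: z-score combines 667nm fluorescence intensity with signal-to-noise per printed compound spot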
[7] = compound binding in COS7 lysate, probe aLAP1, primary screen, cell lysate, small-molecule microarray (AID 1124); details: probe aLAP1, fluorescence, higher = more signal;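 further: lysate comes from COS7 cells expressing LAP1 and is applied at 0.3 µg/mL; score merges spot fluorescence near 667 nm with signal-to-noise over triplicate slides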
[8] = test system: Sam68 (KHDRBS1); assay: Sam68 small-molecule binders, primary screen, biochemical, small-molecule microarray, 635 nm fluorescence (AID 1125); details: small-molecule microarray binding, higher = more signal;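 further: score merges 667 nm channel intensity with signal to noise over triplicate slides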
[9] = test system: Chordin-like protein 2 (CHRDL2); assay: CHRDL2 small-molecule binders, primary screen, biochemical, small-molecule microarray, 635 nm fluorescence (AID 1126); details: small-molecule microarray binding, fluorescence 635 nm; higher = more signal;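 further: printed compound slides probed with Chrdl2 protein at 4 µg/mL for 1 h at 4 C; score merges 667 nm emission intensity with signal to noise over three replicate slides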
[10] = target: Concanavalin-A (Canavalia ensiformis) (UniProt P02866); assay: ConA small-molecule binders, primary screen, artefact control for SMM control protein annotation, biochemical, small-molecule microarray, Alexa647 label, 635 nm (AID 1127); details: ConA-A647 binding fluorescence, higher = more signal;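 further: z combines 667 nm emission intensity with signal-to-noise across three replicate slides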
[11] = anti-His antibody binders, primary screen, artefact control for SMM control protein annotation, biochemical, small-molecule microarray, 635 nm fluorescence (AID 1128); details: anti-His Alexa647 antibody binding, higher = more signal;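 further: score merges feature fluorescence with signal-to-noise for each printed compound spot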
[12] = test system: Human papillomavirus type 1a E7 protein (residues 1-88); assay: HPV1a E7 small-molecule binders, primary screen, biochemical, small-molecule microarray, residues 1-88, 635 nm (AID 1129); details: small-molecule microarray binding, fluorescence 635 nm; higher = more signal
[13] = target: Focal adhesion kinase 1 (Homo sapiens) (UniProt Q05397); assay: small-molecule microarray binders of FAK, primary screen, biochemical, 635/667 nm fluorescence, BSA, DTT (AID 1130); details: PTK2 binding, 635 nm fluorescence, higher = more signal;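 further: composite of spot emission at 667 nm and signal to noise over triplicate slides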
[14] = test system: Fibrinogen (Alexa647-labelled); assay: fibrinogen binders on compound microarrays, profiling panel, artefact control for SMM control-protein annotation, biochemical, small-molecule microarray, 635/667 nm fluorescence (AID 1131); details: fibrinogen-A647 binding fluorescence, higher = more signal;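 further: z-score merges 667 nm fluorescence with per-spot signal-to-noise over triplicate slides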
[15] = target: Follistatin (Homo sapiens) (UniProt P19883); assay: follistatin binders on small-molecule microarrays, primary screen, biochemical, small-molecule microarray, 635/667 nm fluorescence (AID 1132); details: FST binding, 635 nm fluorescence, higher = more signal
[16] = target: Fibroblast growth factor 2 (Homo sapiens) (UniProt P09038); assay: FGF2 binders on small-molecule microarrays, primary screen, biochemical, small-molecule microarray, 635/667 nm fluorescence (AID 1133); details: small-molecule microarray binding, FGF2, fluorescence 635/667; higher = more signal
[17] = mitochondrial membrane potential change in A549 cells, profiling panel, cell-based, JC-1 fluorescence, basal, 24 h, 100 nL (AID 1138); details: higher = more signal;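 further: A549 lung adenocarcinoma cells under basal conditions with no added stimulus; test concentration not given here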
[18] = test system: Lefty1; assay: Lefty1 binders on small-molecule microarrays, primary screen, biochemical, small-molecule microarray, 635/667 nm fluorescence (AID 1139); details: small-molecule microarray binding, fluorescence 635/667; higher = more signal
[19] = test system: wheat germ agglutinin (Triticum aestivum), Alexa647-labelled; assay: wheat germ agglutinin binders on compound microarrays, profiling panel, artefact control for SMM control-protein annotation, biochemical, small-molecule microarray, 635/667 nm fluorescence (AID 1140); details: WGA-A647 binding, 635 nm fluorescence, higher = more signal;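 further: score merges 667 nm feature emission with signal to noise over triplicate slides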
[20] = target: Luciferin 4-monooxygenase (Photinus pyralis) (UniProt P08659); assay: firefly luciferase enzyme inhibitors, primary screen, biochemical, luminescence, purified enzyme, 2006 set (AID 1141); details: SteadyGlo luminescence, 30 min, higher = more signal, called active from +8 up or from −8 down;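 further: cell-free assay with purified firefly luciferase at 100 ng per well in PBS; test concentration not given here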
Luciferin 4-monooxygenase (Photinus pyralis), sequence (P08659 whole entry, looked up): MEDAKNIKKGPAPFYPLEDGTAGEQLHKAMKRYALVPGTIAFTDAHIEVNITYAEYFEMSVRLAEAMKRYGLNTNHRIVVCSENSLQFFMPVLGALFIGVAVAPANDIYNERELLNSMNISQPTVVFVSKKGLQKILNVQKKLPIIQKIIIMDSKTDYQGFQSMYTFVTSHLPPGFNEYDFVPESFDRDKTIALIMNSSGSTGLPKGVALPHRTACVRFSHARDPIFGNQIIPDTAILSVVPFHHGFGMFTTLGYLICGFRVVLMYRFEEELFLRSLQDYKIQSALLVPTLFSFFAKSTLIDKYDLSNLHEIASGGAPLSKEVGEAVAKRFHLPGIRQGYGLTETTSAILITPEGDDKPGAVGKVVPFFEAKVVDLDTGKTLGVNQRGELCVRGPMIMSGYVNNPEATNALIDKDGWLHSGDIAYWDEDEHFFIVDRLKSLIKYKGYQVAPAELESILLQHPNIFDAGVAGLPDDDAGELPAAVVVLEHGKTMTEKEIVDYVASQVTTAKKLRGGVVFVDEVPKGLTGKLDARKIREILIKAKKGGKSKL

Focal adhesion kinase 1 (Homo sapiens), sequence (Q05397 whole entry, looked up): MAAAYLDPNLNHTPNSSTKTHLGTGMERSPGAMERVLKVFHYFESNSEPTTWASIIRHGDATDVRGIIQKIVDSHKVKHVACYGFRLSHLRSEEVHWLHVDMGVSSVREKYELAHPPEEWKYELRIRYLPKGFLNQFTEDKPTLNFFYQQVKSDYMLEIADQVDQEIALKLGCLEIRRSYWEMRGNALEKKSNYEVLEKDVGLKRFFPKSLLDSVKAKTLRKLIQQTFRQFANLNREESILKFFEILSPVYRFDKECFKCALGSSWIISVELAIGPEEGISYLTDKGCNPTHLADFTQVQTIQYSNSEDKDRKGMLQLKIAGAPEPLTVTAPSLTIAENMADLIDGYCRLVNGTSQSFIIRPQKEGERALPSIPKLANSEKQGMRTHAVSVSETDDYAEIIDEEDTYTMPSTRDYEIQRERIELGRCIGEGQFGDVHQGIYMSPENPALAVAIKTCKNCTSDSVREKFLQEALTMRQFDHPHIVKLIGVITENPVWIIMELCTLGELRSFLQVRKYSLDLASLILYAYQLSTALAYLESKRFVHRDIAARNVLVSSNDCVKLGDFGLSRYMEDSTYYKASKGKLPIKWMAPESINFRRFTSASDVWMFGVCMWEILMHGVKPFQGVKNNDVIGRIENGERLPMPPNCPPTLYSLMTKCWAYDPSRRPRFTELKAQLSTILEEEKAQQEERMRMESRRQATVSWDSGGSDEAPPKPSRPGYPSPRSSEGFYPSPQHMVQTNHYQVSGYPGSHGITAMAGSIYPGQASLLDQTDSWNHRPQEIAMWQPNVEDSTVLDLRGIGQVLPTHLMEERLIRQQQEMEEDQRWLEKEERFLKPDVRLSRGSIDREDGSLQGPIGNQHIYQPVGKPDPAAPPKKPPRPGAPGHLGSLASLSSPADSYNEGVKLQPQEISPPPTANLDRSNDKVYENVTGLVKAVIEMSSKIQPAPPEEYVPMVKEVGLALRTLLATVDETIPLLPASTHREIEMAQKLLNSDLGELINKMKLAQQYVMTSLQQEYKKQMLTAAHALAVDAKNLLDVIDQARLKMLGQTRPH
Fibroblast growth factor 2 (Homo sapiens), sequence (P09038 whole entry, looked up): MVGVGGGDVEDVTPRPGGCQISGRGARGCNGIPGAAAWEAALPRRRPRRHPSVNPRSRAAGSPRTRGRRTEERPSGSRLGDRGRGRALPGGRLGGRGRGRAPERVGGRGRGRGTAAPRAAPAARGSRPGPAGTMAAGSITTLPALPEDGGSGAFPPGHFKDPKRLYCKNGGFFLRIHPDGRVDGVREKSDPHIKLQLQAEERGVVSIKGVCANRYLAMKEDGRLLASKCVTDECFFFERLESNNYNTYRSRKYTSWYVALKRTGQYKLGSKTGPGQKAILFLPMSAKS
Concanavalin-A (Canavalia ensiformis), sequence (P02866 whole entry, looked up): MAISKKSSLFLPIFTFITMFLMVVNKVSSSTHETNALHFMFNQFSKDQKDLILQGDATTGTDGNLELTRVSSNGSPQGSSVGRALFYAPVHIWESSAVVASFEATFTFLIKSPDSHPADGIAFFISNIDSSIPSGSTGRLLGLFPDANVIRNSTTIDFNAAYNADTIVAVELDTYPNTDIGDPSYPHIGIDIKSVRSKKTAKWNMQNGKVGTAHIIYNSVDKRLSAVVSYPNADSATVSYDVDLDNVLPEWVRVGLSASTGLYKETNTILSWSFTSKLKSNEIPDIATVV
Follistatin (Homo sapiens), sequence (P19883 whole entry, looked up): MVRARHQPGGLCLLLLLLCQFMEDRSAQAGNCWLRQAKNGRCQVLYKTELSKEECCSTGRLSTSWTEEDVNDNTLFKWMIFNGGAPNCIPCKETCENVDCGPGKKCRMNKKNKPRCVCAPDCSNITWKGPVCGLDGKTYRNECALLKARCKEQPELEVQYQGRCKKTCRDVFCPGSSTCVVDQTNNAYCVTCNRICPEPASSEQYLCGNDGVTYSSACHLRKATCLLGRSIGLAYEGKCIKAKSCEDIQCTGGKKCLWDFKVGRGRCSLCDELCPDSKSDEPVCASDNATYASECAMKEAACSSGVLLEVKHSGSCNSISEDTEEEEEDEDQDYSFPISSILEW
Albumin (Bos taurus), sequence (P02769 whole entry, looked up): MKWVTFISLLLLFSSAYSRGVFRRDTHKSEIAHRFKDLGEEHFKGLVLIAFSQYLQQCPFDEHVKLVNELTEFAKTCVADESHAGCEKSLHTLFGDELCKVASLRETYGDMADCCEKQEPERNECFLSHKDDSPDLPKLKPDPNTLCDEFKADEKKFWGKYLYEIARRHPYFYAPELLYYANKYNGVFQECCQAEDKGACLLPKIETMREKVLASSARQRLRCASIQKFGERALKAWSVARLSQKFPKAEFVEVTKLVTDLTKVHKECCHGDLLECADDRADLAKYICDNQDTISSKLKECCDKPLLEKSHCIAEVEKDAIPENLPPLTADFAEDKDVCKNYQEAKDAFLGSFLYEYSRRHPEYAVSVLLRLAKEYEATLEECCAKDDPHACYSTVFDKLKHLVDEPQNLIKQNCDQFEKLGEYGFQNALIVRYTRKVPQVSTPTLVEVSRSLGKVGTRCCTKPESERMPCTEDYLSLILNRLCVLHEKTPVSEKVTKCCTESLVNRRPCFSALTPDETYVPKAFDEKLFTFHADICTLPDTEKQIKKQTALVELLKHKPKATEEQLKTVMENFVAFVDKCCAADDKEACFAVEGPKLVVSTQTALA

Row | SMILES | composite z-score [1] | composite Z-score [2] | composite z-score [3] | composite z-score [4] | composite z-score [5] | composite z-score [6] | composite z-score [7] | composite z-score [8] | composite z-score [9] | composite z-score [10] | composite z-score [11] | composite z-score [12] | composite z-score [13] | composite z-score [14] | composite z-score [15] | composite z-score [16] | z-score [17] | composite z-score [18] | composite z-score [19] | z-score [20]
1 | O=C1OCC=C[C@H]2OC34C=CCN(Cn5nnc6ccccc65)C(=O)[C@H]3N(CCO)C(=O)[C@@H]4[C@@H]12 (stereo not given in full) | -1.46 | -0.358 (inactive) | -0.173 | -0.171 | 0.935 | 0.32 | -0.137 | 0.184 | -1.43 | -0.941 | 1.68 | -0.696 | -0.619 | -1.41 | -1.32 | -1.46 | -0.546 | -1.17 | -0.944 | 0.0848 (inactive)
2 | COc1ccc([Si](C)(C)[C@H]2[C@H](CC(=O)N3CCC[C@H]3CO)O[C@@]3(C(=O)N(Cc4cccc(N5CCCCC5=O)c4)c4ccccc43)[C@@H]2C)cc1 | 0.342 | 0.433 (inactive) | -0.318 | -0.161 | 0.462 | 1.83 | 0.648 | 1.31 | 1.19 | 1.13 | 0.999 | 0.989 | 0.79 | 0.732 | 1.08 | 1.52 | 3.51 | 1.36 | 0.442 | -1.5 (inactive)
3 | C=CC[C@]1(C(N)=O)N=C(c2ccc(OCCCO)cc2)O[C@H]1c1ccccc1N=[N+]=[N-] | 0.601 | 1.13 (inactive) | 0.067 | -0.0586 | 0.79 | 2.53 | 0.87 | 0.994 | 0.783 | 0.883 | 1.98 | 0.766 | -0.336 | 0.753 | 1.12 | 0.812 | 1.62 | -0.0005 | 0.762 | -14.1 (active)
4 | C=C(/C=C\CNS(=O)(=O)c1ccc(C)cc1)[C@H](O)[C@H]1CCCN1S(=O)(=O)c1ccccc1[N+](=O)[O-] | 0.678 | -0.429 (inactive) | 0.0026 | -0.147 | 0.319 | 0.119 | -0.538 | 0.127 | 0.411 | 0.152 | 0.721 | 0.427 | 0.445 | 0.191 | 0.216 | 0.272 | -0.321 | 0.177 | 0.878 | -1.1 (inactive)
5 | COC(=O)C1=CC(CCCO)=CC(c2ccc(CN3CCCC3)cc2)N(C)C=C1C(=O)OC (stereo not given) | 0.935 | 1.22 (inactive) | -0.105 | 0.0334 | 0.866 | 1.72 | 0.181 | 1 | 0.164 | 0.361 | 1.73 | 0.821 | 0.111 | 1.01 | 0.468 | -0.232 | 0.915 | -0.079 | 1.01 | -0.208 (inactive)
6 | COCCOC(=O)N1C(=O)[C@@]2(c3cc(C#CCCO)ccc31)[C@H](c1ccc(O)cc1)N1[C@H](c3ccccc3)[C@H](c3ccccc3)OC(=O)[C@H]1[C@@H]2C(=O)NC[C@H](O)c1ccccc1 | 0.417 | 0.406 (inactive) | -0.0105 | -0.0858 | 0.529 | 1.89 | 1.08 | 1.29 | 0.181 | 0.613 | 2.05 | 1.2 | 0.553 | 0.0868 | 1.17 | 0.767 | -0.703 | 0.958 | -0.333 | -1.52 (inactive)
7 | O=C1N(Cc2ccccc2)c2ccccc2C[C@@]12N=C(c1ccc(OCCCO)cc1)O[C@H]2c1ccccc1 | 0.542 | -0.329 (inactive) | -0.0328 | -0.0664 | 0.183 | 2.47 | -0.0401 | 1.29 | 0.0949 | 1.06 | 1.81 | 1.13 | 0.791 | 0.209 | 1.33 | 1.39 | -0.518 | 0.309 | 0.294 | -2 (inactive)
8 | CN(C)CCCCNC(=O)[C@H]1C[C@H]2C(=O)N[C@@H](CCCCN(C)C)C(=O)N2[C@H]1c1ccc(O)cc1 | -0.155 | 0.151 (inactive) | -0.0918 | -0.0262 | 0.518 | -0.28 | 0.224 | -0.093 | 1.15 | 0.224 | 1.01 | -0.102 | 0.129 | -0.803 | 1.19 | 0.988 | -0.0458 | 0.754 | 0.0466 | 0.47 (inactive)
9 | CCCCC(=C=CC[C@@H](O)c1ccccc1OCCO)C[C@@H](O)c1ccccn1 | 0.043 | 0.504 (inactive) | -0.0077 | -0.197 | 0.678 | 0.522 | 0.137 | 0.81 | 0.179 | 0.287 | -0.242 | 0.451 | 0.36 | 0.296 | 0.638 | 0.356 | 0.969 | 0.699 | -0.306 | -0.96 (inactive)
10 | C[N+](C)(C)CCCC[C@@H]1NC(=O)[C@H]2C[C@@H](C(=O)NCCCCCN)[C@@H](c3ccc(O)cc3)N2C1=O | 0.567 | -0.116 (inactive) | -0.0586 | -0.053 | 0.67 | 1.14 | 0.736 | 1.3 | 0.444 | 1.18 | 3.32 | 1.21 | 0.599 | 1.04 | 1.39 | 1.66 | 0.729 | 1.7 | 1.36 | -0.993 (inactive)
11 | COC(=O)[C@@]1(Cc2ccc(OC)cc2)[C@@H]2[C@@H](CC(=O)[C@H]2CC(=O)C(=O)N(C)C)CN1C(=O)c1ccccc1 | 0.964 | 0.289 (inactive) | 1.52 | 0.732 | 0.617 | 3.17 | 0.505 | 1.32 | -0.875 | 1.13 | 2.06 | 1.24 | 0.462 | 1 | 0.594 | 0.153 | 0.257 | -0.477 | 1.34 | -0.273 (inactive)

— PubChem BioAssay
